PubChem BioAssay AID1851 (National Center for Advancing Translational Sciences (NCATS), 2009)
In all, about 16,000 compounds went through this assay and about 5,100 (32%) were called active. Not shown: some 25% with an inconclusive outcome. Some of the results follow. A number with no mark means an inactive call. The call rests on the fitted dose curve; in most records, active means well fitted curve in the direction sought with a large enough effect; inconclusive means small, poorly fitted or top-dose-only effect, or effect the other way; inactive means no such curve, though single readings can be large or run the other way.

biological target: Cytochrome P450 3A4 (Homo sapiens) (UniProt P08684); assay: Cytochrome panel assay with activity outcomes; conditions: recombinant CYP, pro-luciferin dealkylation, luminescence, p450-cyp3a4; series mostly up to 57.1 µM; activity, negative = inhibition: at the top concentration
Sequence (P08684 whole entry, looked up): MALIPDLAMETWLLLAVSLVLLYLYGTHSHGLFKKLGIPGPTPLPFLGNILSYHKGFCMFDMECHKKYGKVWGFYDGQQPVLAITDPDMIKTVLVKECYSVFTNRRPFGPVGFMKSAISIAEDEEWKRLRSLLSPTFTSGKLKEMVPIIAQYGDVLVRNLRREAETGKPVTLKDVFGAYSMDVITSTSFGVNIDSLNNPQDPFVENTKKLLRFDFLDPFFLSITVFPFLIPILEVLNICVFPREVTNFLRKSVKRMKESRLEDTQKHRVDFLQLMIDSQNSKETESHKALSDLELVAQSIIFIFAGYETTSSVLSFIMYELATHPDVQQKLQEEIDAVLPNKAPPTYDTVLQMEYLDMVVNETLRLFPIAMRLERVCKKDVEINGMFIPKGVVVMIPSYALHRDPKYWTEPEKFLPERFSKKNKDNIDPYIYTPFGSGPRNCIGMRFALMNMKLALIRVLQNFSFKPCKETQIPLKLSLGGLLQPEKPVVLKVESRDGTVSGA
On the % scale 0 is the no-effect control and ±100 the full control effect.

| Compound | activity, negative = inhibition | AC50 |
| --- | --- | --- |
| N#Cc1cccc(-c2cc(-n3ccnc3)ncn2)c1 |  | 0.398 µM (active) |
| CCNc1ncc2nc(CCc3ccccc3)c(=O)n(-c3ccc(OC)cc3)c2n1 |  | 6.31 µM (active) |
| COc1ccccc1CN1CCC2(CC1)CCN(C(=O)c1ccco1)CC2 | -6.89% |  |
| O=C(O)Cc1ccc(NC(=O)C2CCCCC2C(=O)O)cc1 (configuration not stated) | -1.35% |  |
| CC(C)CC(=O)Nc1ccc2c(c1)oc1ccccc12 |  | inactive |
| COc1ccc(/C=N/n2cnc3c([nH]c4ccc(Br)cc43)c2=O)cc1CN1CCOCC1 |  | 5.01 µM (active) |
| C[C@H]1COC(=O)[C@H]2CCCN2C(=O)[C@@H](C)COC(=O)[C@H](Cc2ccccc2)NC1=O | -25.7% [at 11.4 µM] |  |
| O=C(CSc1n[nH]c(-c2ccccc2O)n1)N1CCCc2ccccc21 |  | 3.16 µM (active) |
| Nc1ccc(S(=O)(=O)Nc2nccs2)cc1 | -15.7% [at 25.6 µM] |  |
| CC1CCC(C(=O)O)([C@H](Br)C(=O)O)CC1 (some centres not stated) | -2.61% [at 11.4 µM] |  |
| O=C(O)[C@@H](c1ccccc1)[C@@H](C(=O)O)c1ccccc1 | -6.94% [at 11.4 µM] |  |
| O=C1NC(=O)C(c2ccccc2[N+](=O)[O-])=C1Nc1ccc(O)c(Cl)c1 |  | 20 µM (active) |
| CCC/C=C(\CCC)C(NS(=O)(=O)c1ccc(Cl)cc1)c1ccc(C(=O)OC)cc1 (configuration not stated) |  | 3.98 µM (active) |
| CCN(c1nc(N)c(C(=O)N=C(N)N)nc1Cl)C(C)C | -18.6% |  |
| O=C(CS(=O)c1cccc(C(F)(F)F)c1)Nc1ccccc1Cl (configuration not stated) |  | 7.94 µM (active) |
| O=C(Oc1cccc(Br)c1)c1cccnc1 |  | inactive |
| C/C(=N\NC(=O)c1ccccc1C)c1ccc(NC(=O)c2cccs2)cc1 | -4.96% [at 2.29 µM] |  |
| Cc1ccccc1-c1ccc2ncnc(N(C)C)c2c1 |  | 3.16 µM (active) |
| Cc1ccc(NC(=O)c2ccc(NCC3CCCO3)c([N+](=O)[O-])c2)cc1Cl (configuration not stated) | -6.83% [at 11.4 µM] |  |
| COc1cc(Cl)c(CC(=O)c2c[nH]c3ccccc23)cc1OC |  | 2.51 µM (active) |
| CS(=O)(=O)Nc1cccc(-c2nc(Nc3ccccc3)c3ccccc3n2)c1 |  | 10 µM (active) |
| COc1cc(C2C(=O)N(C3CCCC3)CC(=O)N2Cc2ccco2)ccc1OC(C)C (configuration not stated) |  | 8.91 µM (active) |
| CO[C@H]1COC(=O)C/C=C\[C@@H](C)COC(=O)[C@@H](C)NC(=O)C/C=C\[C@@H]1C | 14.4% [at 11.4 µM] |  |
| COCCNC(=O)c1onc(CSc2cccc(Cl)c2)c1C(=O)O | -29% |  |
| Cn1c(CN2CCCC2)nc2cc(NC(=O)C3CCCCC3)ccc21 | -14.1% |  |
| Cc1noc(C)c1-c1nc(NCc2cccs2)c2ccccc2n1 |  | 6.31 µM (active) |
| O=S(=O)(c1ccccc1)N1CCC2(CCCN(c3ncccn3)C2)CC1 |  | 12.6 µM (active) |
